Only some compounds are listed: those with a hit (about 7.5% of all), similar ones and a draw of the others.
ELG1 genotoxic: induces genotoxicity in HEK293T cells with luciferase-tagged ELG1 | HEK293T ELG1-luciferase reporter, luminescence, 16 h | Potency, µM (series often up to 46 µM), most hits filed as activators | hit rate 1.3% among 330,000; further: nearly all actives have a fitted effect of over 60% in size
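Quantitative HTS format in 1536-well plates. HEK293T ELG1-luciferase reporter cells receive test compound and are incubated 16 hr at 37 °C, 5% CO2; ONE-Glo added, 30 min room temperature, then luminescence read.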
Rab9 prom act: Rab9 promoter activation; Huh7 Rab9 promoter-luciferase reporter, luminescence, 24 h; Potency, µM (top dose mostly 9.22 µM), usual class: activators; hit rate 2.8% among 320,000; AID 485297; further: nearly all actives have a fitted effect of over 60% in size
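Rab9 promoter-driven luciferase in stably transfected Huh7 cells; 1500 cells/well rested 2 h, exposed to compound in DMSO for 24 h at 37 °C, 5% CO2. Luminescence read 10 min after adding luciferase reagent at ambient temperature.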
KinaseGlo FLuc: counter-screen: inhibitors of Kinase-Glo firefly luciferase; Kinase-Glo luciferase, ATP luminescence, 8 min; Potency, µM (top dose mostly 38.3 µM), actives largely listed as inhibitors; hit rate 0.28% among 200,000; Q27757; AID 1379; further: nearly all actives have a fitted effect of over 60% in size
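Kinase-Glo luciferase light output from ATP and luciferin was measured with 10 uM ATP, within the enzyme's linear range. Buffer: 50 mM imidazole pH 7.2, 50 mM KCl, 7 mM MgCl2, 0.01% Tween 20, 0.05% BSA; luminescence read after 8 min at ambient temperature.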
SMN2 splice enh: enhancers of SMN2 splice variant expression; Potency, µM (titrated, usually from 46.1 µM), actives largely listed as activators; HEK293 SMN2-luciferase splicing reporter, luminescence, 30-36 h; hit rate 2.8% among 210,000; AID 1458; further: nearly all actives have a fitted effect of over 55% in size
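HEK293 cells carry an SMN2 minigene-luciferase reporter in which exon 7 inclusion puts luciferase in frame. Cells were seeded at 2000 cells/well, attached for 10-12 hours, then exposed to compounds for 30-36 hours at 37C before ONE-Glo luminescence.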
NPC1 prom act: NPC1 promoter activation; AID 485313; Huh7 NPC1 promoter luciferase reporter, 24 h; Potency, µM (series often up to 9.22 µM), usual class: activators; hit rate 2.4% among 320,000; further: nearly all actives have a fitted effect of over 60% in size
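Luminescence read-out of NPC1 promoter-driven luciferase in stably transfected Huh7 cells; compounds delivered in DMSO and left 24 h at 37C, 5% CO2, qHTS titration format.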
FLuc modulator: counter-screen for miR-21 project: firefly luciferase inhibitors or activators; P08659; purified FLuc, Km substrates, luminescence inhibition; Potency, µM (doses to about 57.5 µM), usual class: inhibitors; hit rate 6.9% among 360,000; further: nearly all actives have a fitted effect of over 55% in size
Target sequence (P08659 whole entry, looked up): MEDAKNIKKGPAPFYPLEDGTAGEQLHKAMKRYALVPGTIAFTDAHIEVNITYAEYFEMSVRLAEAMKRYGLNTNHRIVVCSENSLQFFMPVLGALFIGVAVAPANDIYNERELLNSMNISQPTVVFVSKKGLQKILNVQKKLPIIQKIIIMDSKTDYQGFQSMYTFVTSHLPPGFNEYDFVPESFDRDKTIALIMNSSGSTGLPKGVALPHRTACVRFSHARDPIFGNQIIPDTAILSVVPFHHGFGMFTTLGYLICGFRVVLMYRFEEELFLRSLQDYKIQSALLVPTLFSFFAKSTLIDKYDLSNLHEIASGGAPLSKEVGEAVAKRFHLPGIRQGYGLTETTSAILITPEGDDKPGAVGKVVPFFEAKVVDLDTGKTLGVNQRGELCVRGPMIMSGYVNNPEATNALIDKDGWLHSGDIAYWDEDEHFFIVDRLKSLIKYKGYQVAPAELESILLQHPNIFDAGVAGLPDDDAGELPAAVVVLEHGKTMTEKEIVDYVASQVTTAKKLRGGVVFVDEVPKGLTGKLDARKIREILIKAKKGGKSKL
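Purified P. pyralis luciferase (10nM final) with 10uM D-luciferin and 10uM ATP (Km levels) in 50mM Tris acetate pH 7.5, 10mM Mg acetate, 0.01% Tween-20, 0.05% BSA; qHTS 6-point titration, ~60 µM downward; luminescence read.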
A number is an active result; 0 = inactive; ? = inconclusive; - = no result given; [ ] = another dose, or the depositor's remark. The call rests on the fitted dose curve; in most records, active means well fitted curve in the direction sought with a large enough effect; inconclusive means small, poorly fitted or top-dose-only effect, or another doubt; inactive means no such curve, though single readings can be large; an effect the other way counts as inactive or inconclusive.

SMILES	ELG1 genotoxic	Rab9 prom act	KinaseGlo FLuc	SMN2 splice enh	NPC1 prom act	FLuc modulator
C/C(=N/NC(=O)c1ccco1)c1cccc(NC(=O)c2ccc(C)s2)c1	0	0	0	?	0	4.8µM
CCC(=O)Nc1cccc(-c2ccc(N3CCCCC3)nn2)c1	2.31µM	0.447µM	-	-	0.562µM	0.536µM
Nc1nc(CSc2nc3ccccc3[nH]2)cs1	0	?	0	0	?	?
O=C(Nc1ccccc1Br)c1c(F)cccc1Cl	0	0	0	0	0	0
COc1ccc(-c2cc(C(=O)Nc3ccc(O)cc3)c3ccccc3n2)cc1OC	0	0	-	-	0	5.4µM
COc1ccc(-c2cc(C(=O)Oc3ccc(Cl)cc3)c3ccccc3n2)cc1	-	-	-	0	-	0
COc1ccc(C(=O)CNc2ccccc2CO)cc1	?	0	0	?	0	17µM
O=C(/C=C/c1cccc(Br)c1)c1ccc2c(c1)OCO2	?	0	-	-	0	11µM
COc1ccccc1-c1cc(-c2ccccc2)nc(=O)[nH]1	0	0	-	-	0	0
CC(=O)c1ccc(NC(=O)C2(c3ccccc3)CCOCC2)cc1	?	?	0	0	3.2µM	13µM
COc1cccc(-c2cc(C(=O)N3CCc4ccccc4C3)[nH]n2)c1	?	0	-	-	0	10.7µM
O=C(Nc1ccnn1C1CCN(Cc2cccc(F)c2F)CC1)C1CCCC1	0	0	-	-	0	0
Clc1ccccc1-c1nc(-c2ccccc2)n[nH]1	?	2.8µM	0	?	3.2µM	6.7µM
O=c1c2c(nc3cc(-c4cccc(Cl)c4)[nH]n13)CCC2	2.3µM	1.6µM	0	8.9µM	2µM	4.8µM
Cc1c(C(=O)N(CCO)Cc2ccccc2)oc2c(F)cccc12	?	?	-	-	?	17µM
CN(C)c1ccc(N=Nc2cccc3ccoc23)cc1	6.5µM	?	0[7.66 µM]	3.5µM	?	1.2µM
Clc1ccccc1-c1nc(-c2cccnc2)no1	-	-	0	11µM	-	3µM
COc1ccccc1N1CCN(C(=O)c2cc(-c3cccc(Cl)c3)on2)CC1	0	0	0	0	0	0
Cc1cccc(NC(=O)/C(C#N)=C/c2ccccc2Cl)n1	0	0	-	-	0	6.01µM
O=C(Nc1cccc(-c2nc3ccccc3s2)c1)C1=COCCO1	0	0	0	0	0	17µM
Clc1ccc(Nc2ccc(NCc3ccccc3)nn2)cc1	0	0	0	0	0	?
CC1CCCC(C)N1C(=O)COC(=O)CNC(=O)c1ccccc1 (stereo not given)	0	0	-	-	0	0
CCN(CC)c1cc2c(cc1F)c(=O)c(S(=O)(=O)c1ccccc1)cn2Cc1ccccc1	-	-	-	-	-	0
Cc1ccc(NC(=O)c2ccc3c(=O)n4c(nc3c2)CCCCC4)nc1	0	?	-	-	0	?
CN(C)c1ccc(/C=C/c2nc3ccccc3c(=O)[nH]2)cc1	0.58µM	0.0891µM	-	-	0.112µM	0.213µM
SMILES	ELG1 genotoxic	Rab9 prom act	KinaseGlo FLuc	SMN2 splice enh	NPC1 prom act	FLuc modulator
Cc1ccc(Cl)cc1N1CCN(c2nc3ccccc3c3nc(-c4cccnc4)nn23)CC1	-	-	-	0	-	0
CC(=O)c1ccc(NC(=O)CCc2c(C)nn(-c3ccc4nnc(C)n4n3)c2C)cc1	-	-	-	-	-	0
COc1ccc(-c2cc3cccc(OC)c3oc2=O)cc1	?	0.501µM	-	-	0.447µM	0.601µM
Cc1ccc(-c2csc(NC(=O)c3ccno3)n2)cc1	?	0	0	0	0	21.3µM
CC1(C)c2ccccc2-c2nc3ccccc3cc2C1O (stereo not given)	0	0	-	-	0	15.1µM
Cc1csc(NC(=O)c2ccccc2C(=O)O)n1	0	0	0	0	0	0
COc1ccc(-c2cc(C(=O)Nc3cccnc3)no2)cc1OC	?	?	-	0	2.2µM	19µM
O=C(COC(=O)CCC(=O)c1ccc2c(c1)OCCO2)NCc1ccc2c(c1)OCO2	0	0	0	0	0	11µM
COc1cccc(C(=O)Nc2cc(-c3ccccc3)no2)c1	-	-	-	16µM	-	1.2µM
COc1ccc2c(c1)oc(=O)c1ccccc12	0	0	0	0	0	?
COc1cccc(NC(=O)Cn2nnc(-c3nc(-c4ccccc4)no3)c2N)c1	-	-	-	-	-	0
O=C(/C=C/c1ccco1)Nc1ccc(C(=O)N2CCOCC2)cc1	0	0	0	0	0	?
COc1ccc(NC(=O)c2ccccc2[N+](=O)[O-])cc1	0	0	0	0	0	0
CCOC(=O)N1CCN(C(=O)c2ccc(SC)cc2OC)CC1	0	0	0	-	0	0
Cc1ccc(S(=O)(=O)N2CCN(C(=O)CN3C(=O)NC4(CCCC4)C3=O)CC2)c(C)c1	0	0	-	-	0	0
C/C(=N/NS(=O)(=O)c1ccc(Cl)cc1)c1cccc(NC(=O)c2ccc(Cl)cc2Cl)c1	0	0	0	0	0	17µM
CCC(NC(=O)c1cc(COc2ccc(OC)cc2Cl)on1)c1ccncc1 (stereo not given)	0	?	-	-	0	12µM
O=C(CSCC(=O)Nc1nc(-c2ccc3c(c2)OCO3)cs1)Nc1nccs1	0	0	-	-	0	?
COCOc1cc(OC)ccc1C(=O)/C=C/c1ccc2c(c1)OCO2	-	-	0	0	-	-
COCCNC(=O)c1ccc2c3n(nc2c1)-c1ccc(C)cc1CO3	?	1.1µM	-	-	0.71µM	6.7µM
CCOC(=O)N/N=C/c1ccccc1F	0	2.8µM	0	?	2.5µM	?
NC(=O)CSc1nc2c(oc3ccccc32)c(=O)n1-c1ccccc1F	-	-	-	0	-	0
CCOc1ccc(NC(=O)Nc2ccon2)cc1	?	?	-	-	0	23.9µM
Nc1nc(N2CCN(c3ccccn3)CC2)nc2ccccc12	?	3.5µM	-	-	?	11µM
CCOC(=O)c1c(C)[nH]c(C(=O)COC(=O)/C=C/c2ccc(OCC#N)c(OC)c2)c1C	0	?	0	0	0	0
SMILES	ELG1 genotoxic	Rab9 prom act	KinaseGlo FLuc	SMN2 splice enh	NPC1 prom act	FLuc modulator
O=C(COC(=O)c1ccc2c(c1)OCCO2)Nc1ccc(F)cc1F	0	-	-	-	-	-
C/C(=N/NC(=O)c1ccc(Br)o1)c1cccc(NC(=O)c2ccc(F)cc2)c1	0	0	-	-	0	11µM
COc1cccc(OC(=O)CSc2nnc(-c3ccc4c(c3)OCO4)o2)c1	-	-	-	-	-	0
O=S(=O)(Nc1cc(Sc2ncn[nH]2)c(O)c2ccccc12)c1ccccc1	0	0	0	0	0	11µM
COc1ccc(Nc2ncnc3c2nc2n3CCCC2)cc1Cl	-	-	-	-	-	19µM
Cc1c(CC(=O)NCCCC(=O)O)c(=O)oc2cc3occ(-c4ccccc4)c3cc12	0	0	-	-	0	19µM
COc1ccc(-c2cc(C(=O)N/N=C/c3ccc(O)cc3)[nH]n2)cc1	-	-	0	-	-	-
CCN(c1cc(C)cc(C)c1)S(=O)(=O)c1nnc(NC(=O)c2cccc(F)c2)s1	-	-	-	-	-	0
Cc1ccc(C(=O)COC(=O)CCC(=O)NC2CCCCC2)cc1C	0	0	0	0	0	9.5µM
C/C(=N\OC(=O)c1ccc(C)cc1)c1c(C)nc2cc(C)ccn12	0	0	0	0	0	0
CC(=O)c1sc(NC(=O)C2COc3ccccc3O2)nc1C (stereo not given)	?	0.35µM	0	3.2µM	0.45µM	1.9µM

Compound activity deposited in PubChem by National Center for Advancing Translational Sciences (NCATS).
